The list is not random: actives were taken first. Their share in the collection is about 1.2%.
Furin inhibitor: human furin inhibitors, primary screen, biochemical, fluorescence intensity | P09958 | purified furin, fluorogenic substrate cleavage | inhibition, % at 20 µM or 30 µM | 220,000 compounds, 0.061% hits | AID 463115, 2010; in the data active means inhibition above about 25%
FAS TE block: FAS thioesterase domain inhibitors, primary screen, biochemical, fluorescence intensity, uHTS; Fatty acid synthase (Homo sapiens), P49327; recombinant FAS-TE, OMFH fluorogenic substrate, fluorescence endpoint; inhibition, % at 15 µM; 360,000 compounds, 0.67% hits;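 active means compounds whose normalised, plate-corrected inhibition of enzyme fluorescence in the single-dose primary screen is 50% or more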;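 further: 0% = DMSO with enzyme and 100% = substrate without enzyme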
PKD1 kinase inh: inhibitors of human PKD1 kinase, biochemical, fluorescence polarization; Serine/threonine-protein kinase D1 (Homo sapiens), Q15139; inhibition, % (concentration not given with the values); PKD1 kinase fluorescence polarization assay; 200,000 compounds, 0.056% hits; AID 797, 2007; in the data active means inhibition above about 50%
p97 ATPase inh: inhibitors of human p97 ATPase, primary screen, biochemical. inhibition, % at 8 µM. Transitional endoplasmic reticulum ATPase (Homo sapiens), P55072. recombinant p97 ATPase, Kinase-Glo ATP luminescence, 3 h. AID 1481, 2009. 220,000 compounds, 0.42% hits; in the data active means inhibition above about 15%;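 further: 0% = DMSO vehicle and 100% = wells lacking enzyme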
SUMO HTRF inh: inhibitors of in vitro SUMOylation cascade, primary screen, biochemical, HTRF, uHTS; SUMO-conjugating enzyme UBC9 (Homo sapiens), P63279; HTRF SUMOylation assay, SAE1/SAE2 + UBC9; 290,000 compounds, 0.36% hits; AID 2006, 2009; inhibition, % at 35 µM; in the data active means inhibition above about 50%, passing the limit was not always enough
DTT redox prof: compounds producing H2O2 with reducing agent – biochemical, NIH compound library profiling, artefact control for MLSCN library redox annotation, primary screen; DTT-dependent redox cycling H2O2, phenol red/HRP absorbance; 100% = 100 µM peroxide control, 0% = buffer; activation, % at 10 µM; 200,000 compounds, 0.03% hits; AID 878, 2007;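 active means activation of at least 50% relative to the plate's high and low controls in the primary single-dose screen; inactive means activation below 50%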;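 further: compound incubated with DTT at 0.8 mM final as the reducing agent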
* = called active by the depositor; . = not tested or not shown.

SMILES	Furin inhibitor	FAS TE block	PKD1 kinase inh	p97 ATPase inh	SUMO HTRF inh	DTT redox prof
C/C(=N\NC(=O)c1cc2ccccc2cc1O)c1cc2ccccc2o1	-22.1	11.6	.	8.9	55.7*	.
Cc1nn(-c2ccccc2)c2c1C(c1c(C)[nH]c(C#N)c1C)C(C#N)=C(N)O2 (configuration not stated)	-4.1	-8.6	-1.9	3.9	74.7*	1.2
Cc1cccc(C2=NN(c3ccc(Br)cc3)[C@@H](C(=O)N3CCOC3=O)[C@@H]2c2ccc(F)cc2)c1	-26.9	74.0*	-9.6	-3.6	24.9	1.5
O=C(C1CC(=O)N(c2ccc(F)c(Cl)c2)C1)N1CCOCC1 (configuration not stated)	.	-3.2	.	.	.	.
O=C1C=C(N2CCOCC2)c2ccccc2C1=O	.	1.1	.	.	95.6*	.
Cc1nc(CSc2ccc(Br)cc2)cs1	.	3.3	.	.	5.3	.
C[C@@]12C(=O)Nc3ccc(Cl)cc3C(=O)N1[C@H]1c3ccccc3OC[C@@H]1[C@@H]2c1ccccc1	.	82.8*	.	.	.	.
CCOC1=C2[C@@H](CN(S(=O)(=O)c3ccc(C)cc3)[C@H]2c2ccccc2)[C@H]2C(=O)N(c3ccccc3)C(=O)[C@H]2C1	.	28.3	.	.	.	.
CC(=O)NC(Cc1ccccc1F)C(=O)NC1CCN(C(=O)NCc2ccccc2)CC1 (configuration not stated)	.	-5.4	.	.	-4.5	.
O=C(c1ccc(NS(=O)(=O)c2ccc3[nH]c(=O)[nH]c3c2)cc1)N1CCCC(C(F)(F)F)C1 (configuration not stated)	.	-3.1	.	.	.	.
COc1cccc(CNC(=O)COC(=O)c2ccc(N3CCCC3=O)cc2)c1	.	-4.5	.	.	.	.
Cc1cccc(C(=O)NC2CCN(C(=O)Nc3ccc(F)cc3)CC2)c1	.	-3.4	.	.	-0.8	.
CCCc1cc(=O)[nH]c(SCCCCN2C(=O)c3ccccc3C2=O)n1	-10.6	1.4	108.7*	3.0	3.0	-0.4
CCCn1c(C)cc(C(=O)COc2ccc(C)nc2[N+](=O)[O-])c1C	-11.9	-0.2	0.9	2.0	18.3	0.3
N#C/C(=C(/O)CSc1ccccc1C(=O)O)c1nc2ccccc2s1	-7.2	-7.2	-0.6	16.3*	15.8	0.0
CCn1c(C)nc2cc(C(=O)N/N=C/c3cccc(OC)c3O)ccc21	-17.7	-5.3	-0.1	1.8	-6.2	0.0
O=C(COc1ccccc1)Nc1ccc(S(=O)(=O)N2CCCCCC2)cc1	-0.2	25.7	-0.4	-0.8	-18.6	0.3
Cc1cc(-c2csc(NC(=O)c3ccc(=O)[nH]c3)n2)c(C)n1Cc1ccco1	-2.8	2.1	.	51.4*	93.4*	.
CCCCCCCCCCCC1=C(O)C(=O)C=C(O)C1=O	.	61.5*	.	.	.	.
O=C(O)CSc1cc(C(=O)c2ccccc2O)cn2c(=O)c3c4c(sc3nc12)CCCC4	-21.8	17.3	.	-1.7	50.1*	.
Cc1ccc(C(=O)Nc2cc([N+](=O)[O-])ccc2C)cc1	-30.7	46.8	-6.6	3.4	2.5	-0.1
COc1ccc(Nc2ccccc2NC(=O)c2ccccc2Br)cc1	.	11.5	.	.	-0.8	.
Cc1cccc(C)c1-n1nnnc1C(c1ccnc2ccccc12)N(C)Cc1ccccc1 (configuration not stated)	.	29.1	.	.	.	.
O=c1cc(C(F)(F)F)nc(SC/C=C/c2ccccc2)[nH]1	.	-0.1	.	.	27.4	.
CC(=O)Nc1cncc(-c2ccccc2N(C)C)n1	.	-4.9	.	.	.	.
SMILES	Furin inhibitor	FAS TE block	PKD1 kinase inh	p97 ATPase inh	SUMO HTRF inh	DTT redox prof
O=C1c2ccccc2C(=O)C12OC2c1cccc2ccccc12 (configuration not stated)	-21.6	9.0	1.9	7.2	95.8*	0.2
COc1ccccc1NS(=O)(=O)c1cccc(C(=O)N/N=C/c2cn(-c3ccccc3)nc2-c2ccccc2)c1	-31.9	41.8	7.5	4.8	0.0	-0.4
COCCn1c(C)cc(C(=O)COc2ccc(C)nc2[N+](=O)[O-])c1C	-19.6	-6.4	0.3	14.7*	21.8	0.6
COc1ccccc1[C@@H]1C(c2cccc(Cl)c2)=NN(c2ccccc2)[C@H]1C(=O)N1CCOC1=O	-24.2	91.0*	-7.8	7.4	-8.5	1.7
Cc1cccc(/C=C2/S/C(=N/N=C3\CC4CCC3(C)C4(C)C)NC2=O)c1 (configuration not stated)	31.1*	17.7	-9.0	2.4	-33.6	-3.1
COCCNC(=O)C1(C)CCCN(Cc2c(C)nn(-c3ccccc3)c2C)C1 (configuration not stated)	.	-8.1	.	.	.	.
CCN(CC)S(=O)(=O)c1cccc(C(=O)N/N=C/c2ccc(O)c(O)c2O)c1	10.8	0.1	-5.2	7.1	50.2*	-0.4
O=C(Nc1cc(C(F)(F)F)ccc1N1CCOCC1)c1cccs1	-3.6	14.8	6.1	-7.0	7.0	0.5
CC(=O)c1ccc(Nc2nc(N3CCOCC3)nc(N3CCOCC3)n2)cc1	.	-0.8	.	.	0.6	.
CC(C)CC(=O)Nc1ccc2oc(-c3cccnc3)nc2c1	-25.4	-5.3	-0.2	1.4	52.8*	-10.2
OC(c1cccc(Cl)c1)c1nc(-c2ccoc2)cs1 (configuration not stated)	.	3.0	.	.	.	.
Cc1c(N=Nc2c(-c3ccc([N+](=O)[O-])cc3)[nH]n(C(N)=S)c2=O)cccc1[N+](=O)[O-]	1.5	36.6	-0.8	6.3	69.4*	-0.1
CCNc1nc(-c2cc(C)n(Cc3ccco3)c2C)cs1	-35.1	-56.0	7.1	7.8	55.9*	-0.1
CC(=O)Nc1ccc(Nc2nc3ccccc3nc2NS(=O)(=O)c2ccc(Cl)c([N+](=O)[O-])c2)cc1	.	38.3	.	.	.	.
COc1cc(CCNC2=CC(=O)c3ncccc3C2=O)ccc1O	.	0.2	.	.	.	.
CCN(CC)CCCn1c2c(c(SCC(=O)Nc3ccc4c(c3)OCO4)nc1=O)CCC2	.	-3.7	.	.	.	.
O=C1N/C(=N/O)S/C1=C/c1cccc([N+](=O)[O-])c1	-4.9	0.1	-0.2	-1.1	16.8	-0.9
COc1cc(/C=C/c2ccc3cccc([N+](=O)[O-])c3n2)ccc1OCC#N	-15.9	53.3*	0.3	-0.3	3.3	-0.3
CN(CCOc1ccccc1)C(=O)c1cc(S(=O)(=O)N2CCOCC2)c(Cl)cc1Cl	.	3.7	.	.	.	.
COc1ccc(Cn2c(C(F)(F)F)ccc(C(N)=O)c2=O)cc1	-9.2	3.4	1.4	1.1	-6.0	0.0
Cc1cccc(C2=NN(c3ccc(Br)cc3)[C@@H](C(=O)N3CCOC3=O)[C@@H]2c2ccc(Cl)cc2)c1	.	74.3*	.	.	.	.
COc1ccc(C2=Nc3ccccc3NC(=O)C2N(Cc2ccccc2)C(=O)C2=NNC(=O)CC2)cc1 (configuration not stated)	.	-4.0	.	.	.	.
